Legend:
Experiment in all cases: PBM binding z-score (relative to random genomic background probes); higher = stronger binding; sequences stand for … in GC…GCGATTGACAGCGTAGAATGAAGG
[1] = tested on: RARb homodimer (NR concentration 270 nM)
Method in brief: (§1)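 Ligand-free nuclear receptor dimers were bound for 1 h to custom Agilent 4×180K protein-binding microarrays. Detection used antibodies against each partner (one per run). Binding z-scores rest on regression-normalized fluorescence, with random background probes as the reference.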

[2] = tested on: RARg:RXRa (NR concentration 270 nM, RXRa partner concentration 90 nM)
Method in brief: as §1

[3] = tested on: RARg homodimer (NR concentration 270 nM)
Method in brief: as §1

[4] = tested on: RXRa DBDmut IVT, anti-RXR (DBD mutation: RXRa K156A/R161A, NR concentration 90 nM)
Method in brief: as §1

[5] = tested on: RXRa homodimer (NR concentration 180 nM)
Method in brief: as §1

[6] = tested on: THRa:RXRa (NR concentration 90 nM, RXRa partner concentration 90 nM)
Method in brief: as §1

[7] = tested on: THRa homodimer (NR concentration 90 nM)
Method in brief: as §1

[8] = tested on: VDR homodimer (NR concentration 270 nM)
Method in brief: as §1

| Sequence | PBM binding z-score [1] | PBM binding z-score [2] | PBM binding z-score [3] | PBM binding z-score [4] | PBM binding z-score [5] | PBM binding z-score [6] | PBM binding z-score [7] | PBM binding z-score [8] |
| --- | --- | --- | --- | --- | --- | --- | --- | --- |
| AGTCAAAGTTCATCGAGGTAACGTAAGATATGCT | 4.15 | 5.57 | 6.25 | 4.45 | 4.87 | 3.97 | 1.19 | 5.6 |
| TCATATAGGTAAAAGGTGAAAGTTGGTGTGGTAA | 2.19 | 2.24 | 0.981 | 1.89 | 3.27 | 1.9 | 0.96 | 0.577 |
| TCTAGTTGGTCAAAGGACACACACTCGAAATGCG | 1.99 | 1.75 | 2.29 | 1.09 | 1.12 | 1.59 | 1.14 | 0.435 |
| TCGAGTAAGTTAGGGGCATTCAGAATGGCGTCGA | 0.241 | 0.189 | -0.154 | 0.53 | 0.495 | 1.08 | -0.16 | 0.751 |
| GGAACGAGGGTAAGTTGATAGCAGAGTTTGATGG | 0.494 | 0.154 | 0.437 | 0.818 | 0.178 | 0.12 | -0.196 | 0.755 |
| ACTAGCAGGCCAAGGATCACTCAAGATTAGTCCG | -0.025 | 0.215 | 0.422 | -0.378 | 0.137 | -0.0655 | -0.556 | -0.55 |
| TAGCCTAGGTCATTGGCCAGTATACCACGCGAAC | 2.76 | 3.66 | 3.92 | 1.68 | 3.22 | 2.66 | 0.992 | 1.26 |
| CTCGAAAGGTCGGTTGAGGGGAGTATACGGATAA | 1.86 | 2.44 | 2.58 | 0.704 | 2.14 | 4 | -0.23 | 0.528 |
| CCTAGTTGGCCAGGAGGTCACACACCGGATATGA | 4.01 | 4.27 | 3.43 | 0.6 | 4.51 | 3.54 | 2.38 | 2.16 |
| TCATATAGGTAATGGTGAAAGTCGAACGATATGA | -0.191 | 0.377 | 0.547 | 0.843 | 0.587 | -0.0618 | -0.634 | -0.582 |
| CCAACTGGGCCATTCAGAGGTCATTGATCATATG | 3.76 | 4.28 | 2.94 | 1.22 | 3.98 | 3.12 | 1.3 | 3.31 |
| CCGACTGGGGCAAGCTTACCATAACGCACAGCCA | -0.00597 | 0.179 | 0.523 | 0.00515 | -0.0329 | -0.39 | -0.624 | -0.428 |
| CGTCAAAGTTGAACTAAGGTAACGTAAAGCACGC | 1.98 | 2.06 | 1.86 | 0.678 | 1.68 | 4.72 | 1.74 | 0.519 |
| GCTTACGGGACAAAGGTTATAGCATGAATAGAAT | 1.47 | 2.52 | 1.27 | 0.777 | 2.36 | 1.55 | -0.159 | 0.681 |
| GCTGCTAGGGCAACTGATGGTCAGCTAAAGCTCG | 0.973 | 0.792 | 1.27 | -0.0325 | -0.494 | -0.0894 | -1.3 | -1.03 |
| CCGCGTAGGTTATGGGGCATTCAGGCAACGGTGA | 1.05 | 0.489 | 0.397 | -0.64 | 0.576 | 0.529 | 0.176 | -0.154 |
| CCTTCTAGGTCATGGTCAGCTAATCTACAGTATG | 3.46 | 4.02 | 5.08 | 2.02 | 3.37 | 3.45 | 2.5 | 0.794 |
| CGAACTAGGTCATTGCCAGGACAGTGAATAGTAA | 2.72 | 4.1 | 4.21 | 2.5 | 2.73 | 3.32 | 1.54 | 1.49 |
| CCTCGCAGGCCAGGGTCACTCAAGCATTTCGCTT | 2.71 | 2.93 | 2.2 | 0.363 | 3.06 | 2.84 | 1.2 | 1.43 |
| CCTCGGAGGACAGAAGGTCATAGCTGTCCGCTTT | 3.97 | 4.4 | 3.92 | 0.657 | 3.43 | 2.95 | 0.318 | 1.45 |
| ATCTATAGGTAACAAGTTCAGTGAAAGAGAGGAC | 2.01 | 1.61 | 1.59 | 1.56 | 1.19 | 1.33 | 0.91 | 2.47 |
| ATCGAAAGGTCGACGAAGTGAGTATACACCGTTT | 2.14 | 3.86 | 3.83 | 0.645 | 3.75 | 1.79 | -0.48 | 0.3 |
| CTCGAAAGCTCGTGCTCAGGTGAGTATACCAAAC | -0.48 | -0.629 | -0.592 | -0.295 | -0.748 | 0.472 | 0.274 | -0.591 |
| GGAACGAGGGCATTCGAGTTGATAGCTTGGCGAT | 0.679 | 1.02 | 1.33 | 3.13 | 0.592 | 3.17 | -0.698 | 3.03 |
| CCTACTGGGCCAAAAAGGACATTGATGCCGATAA | 0.641 | 0.266 | 0.586 | -0.359 | -0.202 | 0.101 | -0.447 | 0.158 |
| TCGAGTAGGTTACCAATGGGGCATTCGGCTTTCT | 0.464 | 1.01 | 0.0889 | 0.423 | 0.335 | -0.119 | -0.584 | -0.411 |
| TAGCCTAGGTCAGATCGGGCCAGTATTCGCTATA | 2.1 | 2.86 | 3.71 | -0.442 | 1.37 | 4.14 | -0.138 | -0.518 |
| CAAACTAGGCCAAGAGGTCAAAGTCCGCTTCCCG | 4.79 | 5.84 | 5.21 | 2.07 | 6.52 | 3.75 | 1.81 | 3.94 |
